# RORg inh = blocks mouse ROR gamma transcriptional activity. Potency, µM (titrated, usually from 53.6 µM), without a hit: at the highest dose activity change, negative = inhibition, most hits filed as inhibitors. Drosophila S2 Gal4-RORgamma UAS-luciferase reporter, 20 h. 310,000 tested, 5.4% active; also: nearly all actives have a fitted effect of over 60% in size
# Target sequence (P51450 whole entry, looked up, the tested form may be a part): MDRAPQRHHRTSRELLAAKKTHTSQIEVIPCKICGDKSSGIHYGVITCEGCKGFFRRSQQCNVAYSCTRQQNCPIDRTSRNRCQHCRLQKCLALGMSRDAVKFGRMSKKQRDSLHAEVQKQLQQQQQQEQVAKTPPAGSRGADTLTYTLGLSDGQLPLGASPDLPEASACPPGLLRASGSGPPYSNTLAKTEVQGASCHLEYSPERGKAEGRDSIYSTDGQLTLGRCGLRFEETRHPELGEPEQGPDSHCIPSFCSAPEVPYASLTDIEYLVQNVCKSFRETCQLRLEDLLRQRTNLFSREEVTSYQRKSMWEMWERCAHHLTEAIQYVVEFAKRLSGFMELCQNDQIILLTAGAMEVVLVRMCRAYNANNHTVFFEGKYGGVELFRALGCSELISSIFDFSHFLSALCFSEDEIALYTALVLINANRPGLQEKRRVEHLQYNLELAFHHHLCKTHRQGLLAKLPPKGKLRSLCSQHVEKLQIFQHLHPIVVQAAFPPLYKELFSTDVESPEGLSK
#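 In this cell-based reporter format, copper sulfate (700 uM final) drives Gal4–ROR gamma fusion expression from a metallothionein promoter in Drosophila Schneider cells; compounds preincubated 1 hr, reporter read after 20 hr at ambient temperature.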
# VP16 counter = counter-screen for ROR gamma inhibitors: Gal4-VP16 reporter | Potency, µM (series often up to 53.6 µM), for the others: at the highest dose activity, negative = inhibition, hits mostly inhibitors | AID 2546 | 310,000 tested, 3.5% active | Drosophila S2 Gal4-VP16 UAS-luciferase, luminescence, 20 h;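 also: Gal4-VP16 expression switched on by copper sulfate through the metallothionein promoter; nearly all actives have a fitted effect of over 50% in size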
# DT40 TDP1 no CPT = qHTS for Inhibitors of human tyrosyl-DNA phosphodiesterase 1 (TDP1): qHTS in cells in absence of CPT. 420,000 tested, 15% active. Potency, µM (highest dose often 46.2 µM), inactives show at the top dose activity change, negative = growth inhibition, usual class: inhibitors. DT40 Tdp1-/- hTDP1 cells, no CPT, ATP luminescence, 48 h; also: nearly all actives have a fitted effect of over 55% in size
#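 Stably hTDP1-transfected Tdp1-null chicken DT40 cells were treated with library compounds minus camptothecin and grown for at least 48 hr at 37 °C, after which cellular ATP was quantified by luminescence.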
# TDP1 cell CPT = growth inhibition of DT40 Tdp1-/-;hTDP1 cells with camptothecin (screen for TDP1 inhibitors); chicken DT40 Tdp1-/-;hTDP1 cells + 20 nM CPT, ATP luminescence, 48 h; Potency, µM (doses to about 46.2 µM), inactives show at the top dose activity change, negative = growth inhibition, hits mostly inhibitors; 420,000 tested, 12% active; also: nearly all actives have a fitted effect of over 55% in size
#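 Cell growth measured by CellTiter-Glo luminescence after a minimum 48 h, 37 C compound exposure with 20 nM CPT in Tdp1-knockout DT40 cells stably expressing hTDP1, seeded 400/well; qHTS titration format.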
# TDP1 inh = blocks human tyrosyl-DNA phosphodiesterase 1 | Q9NUW8 | recombinant TDP1, AlphaScreen DNA substrate cleavage | Potency, µM (highest dose often 130 µM), inactives show at the top dose activity change, negative = inhibition, most hits filed as inhibitors | 350,000 tested, 0.28% active; also: nearly all actives have a fitted effect of over 40% in size
#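 Recombinant human Tdp1 (E. coli-expressed, 1 nM final) preincubated with compounds 15 min at room temperature, then 5'-biotin/3'-phosphotyrosine-FITC DNA substrate (15 nM final) added for 5 min. AlphaScreen beads (10 ug/ml final) added 10 min; cleavage lowers signal.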
# * hit, by the source's call; ? = inconclusive; nt = no result shown; ! = repeats disagree; [ ] = remark or other dose. A selection: hits, their analogues and other compounds. The true share with any hit is near 19%. Calls follow the shape of the dose curve; as a rule, active = well fitted curve in the direction sought with a large enough effect; inconclusive = small, poorly fitted or top-dose-only effect, or another doubt; inactive = no such curve, though single readings can be large; an effect the other way counts as inactive or inconclusive. % is scaled to controls: 0 for no effect and ±100 for the full control effect; potency is read from the fitted curve at half-maximal effect.
SMILES,RORg inh,VP16 counter,DT40 TDP1 no CPT,TDP1 cell CPT,TDP1 inh
Cc1cc(C)cc(-n2c(C)cc(/C=N/NC(=O)c3ccncc3)c2C)c1,7.1µM*,-8%[10 µM],-22%,-6%,8%
NC(c1ccccc1)c1csc(NC(=O)NCC2CCCCC2)n1 (stereo not drawn),nt,nt,-76%,-84%,nt
C[C@H](CO)N1C[C@H](C)[C@H](CN(C)Cc2ccncc2)OCc2ccccc2-c2c(n(C)c3ccccc23)C1=O,nt,nt,16µM*,26µM*,nt
CC(=O)N1N=C(c2ccc(C)cc2)CC1c1ccc2c(c1)OCO2 (stereo not drawn),-5%,3%,?,0%,0%
Cc1cccc(OCCCN2CCCCCC2)c1,7%,0%,-6%,-6%,-10%
COc1ncnc2c1NC(=O)CS2,0%[10 µM],1%,-3%,-2%,4%
Cc1ccc(S(=O)(=O)Cc2ccc(C(=O)O)o2)cc1,-15%,-4%,-17%,5%,40µM*
O=C(NCCc1ccc(F)cc1)Nc1ccc2c(c1)OCO2,10%,-4%,?,18µM*,4%
COC(=O)c1nc(Nc2cc(F)cc(F)c2)nc(NC2CCCC2)n1,nt,nt,nt,nt,0%
COc1cccc(-c2cc(C(=O)Nn3cnnc3)c3ccccc3n2)c1,?,?,-19%,-14%,2%
N[C@H](CSCc1ccccc1)C(=O)Nc1ccc([N+](=O)[O-])cc1,33%,-3%,?,-15%,nt
O=C(NCc1ccccc1Cl)c1c2c(nc3ccccc13)C(=O)N(C1CCCCC1)C2,nt,nt,?,18µM*,2%
Cc1ccc(CNC(=O)Cn2cc(S(=O)(=O)Cc3ccccc3F)c3ccccc32)cc1,nt,nt,?,15µM*,4%
Cc1ccc(NS(=O)(=O)c2cccc(C(=O)NC3CCN(Cc4ccccc4)CC3)c2)c(C)c1,nt,nt,?,9.2µM*,nt
CN(Cc1ccco1)c1ncncc1-c1ccccc1C(F)(F)F,11%,3%,4%,12%,nt
Cc1nc(N2CCN(Cc3ccccc3)CC2)c(C#N)c2c1COC(C)(C)C2,?,-14%,26µM*,?,7%
N#Cc1c(-c2ccccc2F)cc(C2CC2)nc1SCC(=O)c1cccs1,26%,-8%,18µM*,18µM*,-8%
COc1ccc(N2CCN(C(=O)c3ccc(Cn4nc(C)c([N+](=O)[O-])c4C)o3)CC2)cc1,nt,nt,13µM*,?,6%
O=C(CSc1nnc(C2CC2)n1C1CC1)c1ccc(F)cc1,nt,nt,13%,12%,1%
CC(C)N(C(=O)[C@H]1C[C@H](CC(=O)NCCCN(C)C)C(=O)N2CCc3c([nH]c4ccc(Cl)cc34)[C@]12C)C(C)C,nt,nt,15µM*,?,1%[56.1 µM]
N=C(N)SCCN,31%,-3%,15µM*,23µM*,-4%[56.1 µM]
O=C(NCC(c1ccco1)N1CCCCC1)C(c1ccccc1)c1ccccc1 (stereo not drawn),0%,6%,?,16µM*,7%
CCCCn1c(N)c(N(CCC(C)C)C(=O)COC(=O)c2cccnc2SC)c(=O)[nH]c1=O,nt,nt,-8%,-3%,-6%[0.505 µM]
CCCOc1cccc(-c2cc(C(=O)N/N=C/c3cccnc3)c3ccccc3n2)c1,8%,9%,8.2µM*,9.2µM*,5%
Cc1ccc2oc(-c3ccc(NC(=O)CC(C)C)cc3)nc2c1,0.28µM*,1.1µM*,-22%,-15%,2%
SMILES,RORg inh,VP16 counter,DT40 TDP1 no CPT,TDP1 cell CPT,TDP1 inh
O=C(Nc1ccccc1C(=O)O)c1ccccc1,16%,3%,-7%,-22%,?
CCC(Cc1ccccc1)NC(=O)c1ccc2nc(N3CCOCC3)sc2c1 (stereo not drawn),32%,8%,13µM*,15µM*,nt
CC(C)(C)c1ccc(C(CC(=O)O)NC(=O)Cc2ccc(Cl)cc2)cc1 (stereo not drawn),-1%,0%,1%,4%,nt
CCOC(=O)c1sc(NC(=O)CCN2C(=O)C3CCCCC3C2=O)cc1C (stereo not drawn),nt,nt,10%,-4%,0%
CCCN1CCN(C(=O)CCc2nnc3ccc(N4CCN(c5cccc(OC)c5)CC4)nn23)CC1,3%,0%,-23%,?,nt
COc1ccc(Cn2c(CCC(=O)Nc3cc(OC)c(OC)c(OC)c3)nc3cccnc32)cc1,nt,nt,?,16µM*,6%
CC12CC3(C)CC(C)(C1)CC(NC(=O)N1CCCC1)(C2)C3,?,0%,13µM*,?,4%
COc1ccc(CC(=O)NCc2nnc(SCC(=O)Nc3ccc(OC)cc3)n2C)cc1,18%,-10%,-15%,-7%,6%
COc1ccccc1OCC(=O)NCC1CCCN(C(=O)c2ccccc2C(C)=O)C1 (stereo not drawn),8%,-6%,3%,8%,-2%[56.1 µM]
CC(C)Nc1nc(Oc2ccc(Cl)cc2Cl)cc(C(F)(F)F)n1,25µM*,?,-1%,-22%,-4%
CCCCN1CC(c2nc3ccccc3n2CCCCOc2cc(C)ccc2C)CC1=O (stereo not drawn),nt,nt,8.2µM*,16µM*,9%
CC(C)(C)OC(=O)CNC(=O)c1[nH]cnc1C(=O)NCCCCCNC(=O)OC(C)(C)C,?,0%,15µM*,23µM*,nt
O=C(/C=C/Sc1ccc(C(F)(F)F)cn1)c1ccccc1,-35%,-10%,2.3µM*,2.9µM*,-3%
COC(=O)c1[nH]c(C)c(/C(O)=C2\C(=O)C(=O)N(CCN(C)C)C2c2ccccc2OC)c1C (stereo not drawn),-18%,-2%,-14%,-23%,1%
CCCc1ccc(Oc2cn[nH]c2-c2ccc(O)c(C)c2O)cc1,?,?,?,18µM*,5%
O=C(O)c1ccc(N=NNc2cccc([N+](=O)[O-])c2)cc1,14%,-22%,?,1%,8%
CN(CC(=O)Nc1cccc(F)c1)C(=O)c1ccc(N2CCCCC2)c([N+](=O)[O-])c1,nt,nt,15µM*,16µM*,nt
Cc1c(C(c2ccc(C(=O)O)cc2)c2c(C)n(C)n(-c3ccccc3)c2=O)c(=O)n(-c2ccccc2)n1C,11%,-2%,-1%,10%,nt

# High-throughput results from PubChem.
